Targets with a hit are over-represented here; the source holds about 7,900 in all. About 0.6% of all pairs of compound and target were hits.
Legend:
Assay in all cases: log2 fold change, soluble protein after heating vs DMSO (PISA); higher = thermal stabilisation; K562 cells, 10 uM, 30 min; active = over 0.2 and 3.5 SD of the protein, either way, in both replicates (recomputed)
[1] = compound: CC1=C(C=C(C=C1)NC(=O)C2=CC(=CC=C2)C(C)(C)C#N)NC3=CC4=C(C=C3)N=CN(C4=O)C
Summary of the method: (§1)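 Soluble protein was defined as the supernatant after 21,000xg for 90 min. It came from K562 cells at 2×10^6 cells/mL given 10 μM compound for 30 min, heated in aliquots for 3 min across 48°C-58°C, pooled, and extracted in PBS with 0.5% NP-40 at 4°C, and was quantified by TMTpro 16plex LC-MS/MS with equalised channel sums. Thermal stability against control samples, from duplicates, is reported as log2 fold change.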

[2] = compound: CC1=C(C=C(C=C1)NC(=O)C2=CC(=CC=C2)N(C)C)NC(=O)C3=CC=C(C=C3)O
Summary of the method: as §1

[3] = compound: CC1=CC=C(C=C1)SC2=C3C=C(SC3=CN=C2)C(=O)N
Summary of the method: as §1

[4] = compound: CC1=NC(=CC=C1)C2=C(N=C(N2)C(C)(C)C)C3=CC4=NC=CN=C4C=C3
Summary of the method: as §1

[5] = compound: CCCCN(Cc1ccc(C(=O)NO)cc1)C(=O)Nc1ccccc1 [Nexturastat A]
Summary of the method: as §1

[6] = compound: CCCS(=O)(=O)Nc1ccc(F)c(C(=O)c2c[nH]c3ncc(-c4ccc(Cl)cc4)cc23)c1F [vemurafenib]
Summary of the method: as §1

[7] = compound: CCCS(=O)(=O)Nc1ccc(F)c(C(=O)c2c[nH]c3ncc(Cl)cc23)c1F
Summary of the method: as §1

[8] = compound: CCCc1cc(C)[nH]c(=O)c1CNC(=O)c1cc(-c2ccnc(N3CCN(C)CC3)c2)cc2c1cnn2C(C)C
Summary of the method: as §1

[9] = compound: CCN(CC)Cc1ccc2cc(COC(=O)Nc3ccc(C(=O)NO)cc3)ccc2c1 [givinostat]
Summary of the method: as §1

[10] = compound: CCN(CCCOc1ccc2c(Nc3cc(CC(=O)Nc4cccc(F)c4)[nH]n3)ncnc2c1)CCOP(=O)(O)O [barasertib]
Summary of the method: as §1

[11] = compound: CC[C@@H]1C(=O)N(C)c2cnc(Nc3ccc(C(=O)NC4CCN(C)CC4)cc3OC)nc2N1C1CCCC1
Summary of the method: as §1

[12] = compound: CC[C@@H]1C(=O)N(C)c2cnc(Nc3ccc(C(=O)N[C@H]4CC[C@H](N5CCN(CC6CC6)CC5)CC4)cc3OC)nc2N1C(C)C [volasertib]
Summary of the method: as §1

[13] = compound: CC[C@H](C)N1C=C(C2=C(C=C(C=C21)C3=CN=C(C=C3)N4CCNCC4)C(=O)NCC5=C(C=C(NC5=O)C)C)C
Summary of the method: as §1

[14] = compound: CC[C@H](C)[C@@H](C(=O)N[C@@H]([C@@H](C)O)C(=O)N[C@@H](CC(C)C)C(=O)[C@]1(CO1)C)NC(=O)[C@H]([C@@H](C)CC)N(C)C(=O)C [epoxomicin]
Summary of the method: as §1

[15] = compound: CCn1c(C(=O)N(C2CC2)C2CC2)cc2c3c(ncn3C)c(Nc3cc(C)n(C)n3)nc21
Summary of the method: as §1

[16] = compound: CCn1cc(-c2ccnc3[nH]c(-c4cccc(CN(C)C)c4)cc23)c(-c2ccc(NC(=O)N(C)C)cc2)n1
Summary of the method: as §1

[17] = compound: CN(C)CC(=O)Nc1ccc2[nH]c(=O)c3ccccc3c2c1
Summary of the method: as §1

[18] = compound: CN(CCOC1=CC=C(C=C1)C[C@H]2C(=O)NC(=O)S2)C3=CC=CC=N3 (racemic) [rosiglitazone]
Summary of the method: as §1

[19] = compound: CN1C2=C(C3=C1C(=O)N(N=C3)CC4=CC(=CC=C4)N)SC(=C2)S(=O)C
Summary of the method: as §1

[20] = compound: CN1CCC(CNc2ccc3ncc(-c4cccc(OC(F)(F)F)c4)n3n2)CC1
Summary of the method: as §1

Measured: log2 fold change

ARFRP1 (UniProt Q13795)
UniProt Q13795, sequence (Q13795 whole entry, looked up): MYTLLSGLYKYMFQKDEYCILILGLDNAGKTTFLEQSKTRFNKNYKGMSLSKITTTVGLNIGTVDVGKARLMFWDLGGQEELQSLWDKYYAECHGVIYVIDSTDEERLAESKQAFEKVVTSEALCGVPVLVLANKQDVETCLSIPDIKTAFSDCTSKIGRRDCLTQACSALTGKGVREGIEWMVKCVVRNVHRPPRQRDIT
inactive: [1] 0.138 | [2] 0.003 | [3] 0.082 | [4] 0.069 | [5] -0.048 | [6] 0.033 | [7] 0 | [8] 0.046 | [9] 0.012 | [10] -0.015 | [11] -0.038 | [12] -0.05 | [13] 0.048 | [14] 0.037 | [15] 0.026 | [16] -0.23 | [17] 0.012 | [18] -0.021 | [19] -0.021 | [20] 0.071

BMP2K (UniProt Q9NSY1)
UniProt Q9NSY1, sequence (Q9NSY1 whole entry, looked up): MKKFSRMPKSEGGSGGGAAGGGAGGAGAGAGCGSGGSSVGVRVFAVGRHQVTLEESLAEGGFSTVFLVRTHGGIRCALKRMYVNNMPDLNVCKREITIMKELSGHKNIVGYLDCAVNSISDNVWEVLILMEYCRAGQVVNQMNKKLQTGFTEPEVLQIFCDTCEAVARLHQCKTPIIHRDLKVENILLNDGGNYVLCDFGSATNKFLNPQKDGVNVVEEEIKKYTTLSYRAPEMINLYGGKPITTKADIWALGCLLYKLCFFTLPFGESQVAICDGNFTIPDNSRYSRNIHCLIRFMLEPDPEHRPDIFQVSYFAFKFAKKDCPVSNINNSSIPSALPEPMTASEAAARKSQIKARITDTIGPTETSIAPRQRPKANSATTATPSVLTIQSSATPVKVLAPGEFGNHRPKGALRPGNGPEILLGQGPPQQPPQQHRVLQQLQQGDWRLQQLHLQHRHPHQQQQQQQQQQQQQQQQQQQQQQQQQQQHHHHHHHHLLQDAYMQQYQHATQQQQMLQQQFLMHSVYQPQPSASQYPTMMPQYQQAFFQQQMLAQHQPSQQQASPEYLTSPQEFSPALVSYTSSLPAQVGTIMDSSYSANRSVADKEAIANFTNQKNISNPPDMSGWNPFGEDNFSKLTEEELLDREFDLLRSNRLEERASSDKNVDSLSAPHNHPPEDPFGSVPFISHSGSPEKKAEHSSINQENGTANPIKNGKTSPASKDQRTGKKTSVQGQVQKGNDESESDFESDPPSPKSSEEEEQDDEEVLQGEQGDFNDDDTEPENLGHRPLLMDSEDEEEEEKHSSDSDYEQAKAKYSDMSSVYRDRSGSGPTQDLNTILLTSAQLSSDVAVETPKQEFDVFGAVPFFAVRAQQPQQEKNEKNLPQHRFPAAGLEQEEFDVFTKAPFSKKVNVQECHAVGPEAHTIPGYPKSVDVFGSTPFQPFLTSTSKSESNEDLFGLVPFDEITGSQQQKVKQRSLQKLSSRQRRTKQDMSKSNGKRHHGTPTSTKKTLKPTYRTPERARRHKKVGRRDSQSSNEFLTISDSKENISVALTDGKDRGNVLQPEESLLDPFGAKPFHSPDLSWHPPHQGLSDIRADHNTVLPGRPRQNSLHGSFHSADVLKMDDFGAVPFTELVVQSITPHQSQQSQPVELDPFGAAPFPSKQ
inactive: [1] 0.01 | [2] 0.033 | [3] -0.017 | [4] -0.011 | [5] 0.126 | [6] 0.011 | [7] 0.01 | [8] -0.04 | [9] 0.007 | [10] -0.014 | [11] 0.13 | [12] 0.115 | [13] -0.02 | [14] -0.053 | [15] 0.269 | [16] 0.023 | [17] -0.058 | [18] -0.044 | [19] 0.008
active: [20] 0.656

ARL6IP6 (UniProt Q8N6S5)
UniProt Q8N6S5, sequence (Q8N6S5 whole entry, looked up): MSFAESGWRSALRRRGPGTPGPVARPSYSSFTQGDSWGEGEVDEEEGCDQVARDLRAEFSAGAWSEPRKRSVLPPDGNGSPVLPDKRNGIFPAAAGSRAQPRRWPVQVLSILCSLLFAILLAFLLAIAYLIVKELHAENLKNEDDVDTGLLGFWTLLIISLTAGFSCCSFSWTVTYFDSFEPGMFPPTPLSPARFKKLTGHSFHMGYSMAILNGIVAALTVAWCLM
inactive: [1] -0.112 | [2] -0.038 | [3] 0.009 | [4] -0.071 | [5] 0.106 | [6] 0 | [7] 0.049 | [8] 0.034 | [9] 0.099 | [10] -0.048 | [11] 0.154 | [12] -0.007 | [13] -0.043 | [14] -0.086 | [15] -0.074 | [16] 0.004 | [17] 0.004 | [18] 0.005 | [19] 0.029 | [20] 0.01

ATIC (UniProt P31939)
inactive: [1] 0.083 | [2] -0.022 | [3] 0.059 | [4] 0.022 | [5] -0.076 | [6] 0.025 | [7] 0.052 | [8] 0.019 | [9] -0.036 | [10] 0.013 | [11] -0.032 | [12] 0.021 | [13] 0.029 | [14] 0.04 | [15] -0.011 | [16] -0.016 | [17] 0.023 | [18] -0.012 | [19] -0.123 | [20] 0.029

AGPAT5 (UniProt Q9NUQ2)
inactive: [1] -0.02 | [2] -0.009 | [3] 0.012 | [4] -0.068 | [5] -0.061 | [6] 0.008 | [7] 0.095 | [8] -0.088 | [9] -0.05 | [10] 0.015 | [11] -0.169 | [13] -0.068 | [14] 0.007 | [15] 0.023 | [16] -0.13 | [17] 0 | [18] 0.01 | [19] -0.067 | [20] -0.25
active: [12] -0.281

B4GALNT1 (UniProt Q00973)
UniProt Q00973, sequence (Q00973 whole entry, looked up): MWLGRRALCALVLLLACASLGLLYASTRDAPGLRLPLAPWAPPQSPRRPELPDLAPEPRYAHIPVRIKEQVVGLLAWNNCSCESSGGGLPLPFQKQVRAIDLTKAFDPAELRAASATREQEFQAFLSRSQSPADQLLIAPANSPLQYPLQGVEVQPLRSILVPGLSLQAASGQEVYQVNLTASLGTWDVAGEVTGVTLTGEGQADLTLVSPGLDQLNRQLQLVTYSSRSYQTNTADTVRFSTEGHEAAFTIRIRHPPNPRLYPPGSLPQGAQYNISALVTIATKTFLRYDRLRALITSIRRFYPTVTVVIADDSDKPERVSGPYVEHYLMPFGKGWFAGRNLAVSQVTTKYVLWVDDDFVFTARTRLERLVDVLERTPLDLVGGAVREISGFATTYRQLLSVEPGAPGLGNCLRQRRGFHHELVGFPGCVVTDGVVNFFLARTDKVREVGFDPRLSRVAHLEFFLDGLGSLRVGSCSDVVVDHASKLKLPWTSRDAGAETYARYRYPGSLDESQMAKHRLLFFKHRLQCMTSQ
inactive: [1] 0.075 | [2] -0.028 | [3] -0.109 | [4] 0.005 | [5] 0.096 | [6] -0.172 | [7] -0.044 | [8] -0.028 | [9] -0.123 | [10] 0.104 | [11] -0.243 | [12] -0.097 | [13] -0.115 | [14] -0.059 | [15] 0.078 | [16] 0.01 | [17] 0.143 | [18] 0.025 | [19] -0.103 | [20] 0.173

ARMC10 (UniProt Q8N2F6)
inactive: [1] 0.03 | [2] -0.087 | [3] -0.019 | [4] -0.046 | [5] 0.056 | [6] 0.12 | [7] 0.074 | [8] 0.072 | [9] 0.063 | [10] 0.019 | [11] -0.062 | [13] 0.075 | [14] 0.022 | [15] -0.017 | [16] -0.008 | [17] 0.062 | [18] 0.015 | [19] 0.002 | [20] -0.044
active: [12] -0.333

ARL4A (UniProt P40617)
UniProt P40617, sequence (P40617 whole entry, looked up): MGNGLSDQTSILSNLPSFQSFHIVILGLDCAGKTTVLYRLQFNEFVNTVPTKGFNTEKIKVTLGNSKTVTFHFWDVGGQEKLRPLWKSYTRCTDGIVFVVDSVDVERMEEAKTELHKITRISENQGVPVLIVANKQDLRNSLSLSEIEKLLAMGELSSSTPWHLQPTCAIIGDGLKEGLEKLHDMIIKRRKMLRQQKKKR
inactive: [8] 0.078 | [10] 0.057 | [18] 0.063

ABHD11 (UniProt Q8NFV4)
UniProt Q8NFV4, sequence (Q8NFV4 whole entry, looked up): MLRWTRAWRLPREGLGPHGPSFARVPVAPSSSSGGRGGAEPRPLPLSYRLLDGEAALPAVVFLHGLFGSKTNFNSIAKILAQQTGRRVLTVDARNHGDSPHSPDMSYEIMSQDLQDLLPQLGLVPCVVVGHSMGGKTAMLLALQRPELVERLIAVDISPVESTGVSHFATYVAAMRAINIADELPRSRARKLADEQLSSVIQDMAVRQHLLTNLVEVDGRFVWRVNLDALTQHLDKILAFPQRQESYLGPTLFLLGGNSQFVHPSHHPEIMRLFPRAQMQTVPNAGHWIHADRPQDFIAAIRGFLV
inactive: [2] -0.065 | [3] -0.004 | [4] 0.003 | [5] -0.028 | [6] 0.139 | [7] -0.011 | [8] 0.023 | [9] 0.02 | [10] 0.057 | [11] -0.077 | [12] -0.127 | [13] -0.003 | [14] 0.272 | [15] 0.045 | [16] 0.086 | [17] 0.007 | [18] -0.016 | [19] -0.033 | [20] -0.126

APH1A (UniProt Q96BI3)
UniProt Q96BI3, sequence (Q96BI3 whole entry, looked up): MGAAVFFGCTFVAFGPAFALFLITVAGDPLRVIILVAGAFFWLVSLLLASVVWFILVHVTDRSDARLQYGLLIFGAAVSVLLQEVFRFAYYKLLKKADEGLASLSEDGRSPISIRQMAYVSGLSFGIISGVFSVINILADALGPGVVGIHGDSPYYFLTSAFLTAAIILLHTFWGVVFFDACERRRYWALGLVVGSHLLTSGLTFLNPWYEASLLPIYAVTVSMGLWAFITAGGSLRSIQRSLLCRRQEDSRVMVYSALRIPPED
inactive: [1] -0.136 | [3] 0.091 | [4] 0.042 | [6] 0.237 | [7] 0.121 | [8] -0.085 | [9] 0.021 | [10] 0.002 | [11] -0.023 | [12] 0.031 | [13] 0.004 | [15] -0.019 | [16] 0.026 | [17] 0.19 | [18] -0.183 | [19] 0.034 | [20] 0.03

AP4S1 (UniProt Q9Y587)
UniProt Q9Y587, sequence (Q9Y587 whole entry, looked up): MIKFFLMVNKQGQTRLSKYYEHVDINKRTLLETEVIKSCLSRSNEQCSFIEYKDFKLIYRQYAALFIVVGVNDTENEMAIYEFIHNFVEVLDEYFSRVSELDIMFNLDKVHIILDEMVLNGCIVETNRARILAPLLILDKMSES
inactive: [1] 0.033 | [3] -0.017 | [4] -0.007 | [5] -0.097 | [6] 0.107 | [7] 0.02 | [8] 0.102 | [9] 0 | [10] -0.008 | [11] -0.117 | [12] -0.321 | [13] 0.059 | [14] -0.006 | [15] -0.056 | [17] 0.027 | [18] 0.024 | [19] 0.078

AZI2 (UniProt Q9H6S1)
inactive: [1] -0.091 | [2] 0.045 | [6] 0.047 | [9] 0.028 | [10] -0.023 | [11] -0.021 | [13] -0.063 | [15] -0.041 | [17] 0.062 | [18] -0.001

ACSL6 isoform 1 (UniProt Q9UKU0)
UniProt Q9UKU0, sequence (Q9UKU0 whole entry, looked up): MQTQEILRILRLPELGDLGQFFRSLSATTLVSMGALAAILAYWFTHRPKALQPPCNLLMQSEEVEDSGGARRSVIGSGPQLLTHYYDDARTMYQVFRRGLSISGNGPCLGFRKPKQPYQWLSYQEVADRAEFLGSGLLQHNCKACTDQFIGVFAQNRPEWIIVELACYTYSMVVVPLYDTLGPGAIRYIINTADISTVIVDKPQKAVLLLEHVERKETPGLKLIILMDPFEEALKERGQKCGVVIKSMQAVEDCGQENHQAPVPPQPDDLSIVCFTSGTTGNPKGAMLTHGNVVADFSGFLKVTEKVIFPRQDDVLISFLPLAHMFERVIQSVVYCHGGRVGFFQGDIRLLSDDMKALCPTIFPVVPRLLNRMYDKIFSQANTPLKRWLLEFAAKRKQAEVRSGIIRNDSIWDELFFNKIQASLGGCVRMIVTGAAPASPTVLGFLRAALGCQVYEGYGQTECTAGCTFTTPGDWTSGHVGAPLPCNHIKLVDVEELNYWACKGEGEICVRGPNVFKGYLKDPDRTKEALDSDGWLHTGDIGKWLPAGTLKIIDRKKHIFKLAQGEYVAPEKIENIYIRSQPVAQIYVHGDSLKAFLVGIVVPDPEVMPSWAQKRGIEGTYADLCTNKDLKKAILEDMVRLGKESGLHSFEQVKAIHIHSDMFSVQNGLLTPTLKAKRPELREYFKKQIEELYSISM
inactive: [1] 0.075 | [2] -0.014 | [5] 0.082 | [6] 0.17 | [8] 0.035 | [9] 0.04 | [10] 0.133 | [13] 0.08 | [14] -0.159 | [15] 0.01 | [16] -0.014 | [17] 0.149 | [18] -0.069 | [19] -0.226
active: [20] -0.459

BRAF, A0A2R8Y8E0
inactive: [4] -0.021 | [8] -0.078 | [9] -0.006 | [13] 0.047 | [15] -0.078
active: [2] -1.03

BSCL2 isoform 4 (UniProt Q96G97)
UniProt Q96G97, sequence (Q96G97 whole entry, looked up): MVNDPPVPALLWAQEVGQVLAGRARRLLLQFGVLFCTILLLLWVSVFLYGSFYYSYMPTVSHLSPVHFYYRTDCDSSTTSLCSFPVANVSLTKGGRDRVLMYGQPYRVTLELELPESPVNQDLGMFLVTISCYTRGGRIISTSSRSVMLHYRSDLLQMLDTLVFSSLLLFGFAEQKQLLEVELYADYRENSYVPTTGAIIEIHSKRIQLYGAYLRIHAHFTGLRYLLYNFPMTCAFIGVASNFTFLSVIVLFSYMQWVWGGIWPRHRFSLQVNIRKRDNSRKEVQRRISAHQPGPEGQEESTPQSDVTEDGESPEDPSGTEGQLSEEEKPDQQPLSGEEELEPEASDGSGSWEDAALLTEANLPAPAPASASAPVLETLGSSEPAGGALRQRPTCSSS
inactive: [3] -0.073 | [5] -0.174 | [6] 0.179 | [7] -0.043 | [8] -0.124 | [9] 0.052 | [10] 0.199 | [12] 0.072 | [13] 0.093 | [14] -0.05 | [15] -0.004 | [16] 0 | [17] -0.006 | [18] -0.001 | [19] -0.005 | [20] -0.057

AP2M1 (UniProt C9JTK4)
inactive: [1] -0.04 | [4] -0.033 | [5] 0.009 | [6] -0.262 | [8] -0.172 | [10] -0.079 | [11] 0.03 | [13] -0.051 | [14] 0.027 | [17] -0.243 | [18] -0.016 | [19] -0.049

BRD2 isoform 2 (UniProt P25440)
active: [12] 1.76
inactive: [1] 0.348 | [3] 0.039 | [4] 0.076 | [6] -0.033 | [7] 0.014 | [9] -0.596 | [10] -0.053 | [15] 0.104 | [16] 0.486 | [17] 0.115 | [18] 0.24 | [19] -0.132 | [20] 0.129

ACVR1 (UniProt Q04771)
UniProt Q04771, sequence (Q04771 whole entry, looked up): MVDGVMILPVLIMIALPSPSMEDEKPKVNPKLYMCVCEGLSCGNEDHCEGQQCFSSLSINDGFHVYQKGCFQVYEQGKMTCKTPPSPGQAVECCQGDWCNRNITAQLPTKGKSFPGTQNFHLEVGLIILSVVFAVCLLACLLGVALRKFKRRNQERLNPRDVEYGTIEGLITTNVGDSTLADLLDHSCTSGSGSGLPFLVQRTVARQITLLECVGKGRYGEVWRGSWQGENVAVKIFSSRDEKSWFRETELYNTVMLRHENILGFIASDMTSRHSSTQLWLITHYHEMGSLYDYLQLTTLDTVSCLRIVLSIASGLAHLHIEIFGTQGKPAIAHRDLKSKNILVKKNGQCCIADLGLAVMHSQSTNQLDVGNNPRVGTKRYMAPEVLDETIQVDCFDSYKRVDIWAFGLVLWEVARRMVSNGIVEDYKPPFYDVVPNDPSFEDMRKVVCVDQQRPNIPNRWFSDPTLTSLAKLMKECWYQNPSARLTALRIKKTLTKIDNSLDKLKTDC
active: [20] 0.925
inactive: [1] -0.194 | [3] 0.011 | [5] 0.037 | [6] 0.015 | [7] 0.017 | [8] -0.149 | [9] 0.031 | [11] -0.104 | [12] -0.2 | [14] 0.16 | [15] -0.036 | [16] 0.065 | [17] -0.095 | [19] -0.111

ATP6V0A1 (UniProt Q93050)
inactive: [10] -0.095 | [18] -0.082

ATF1 (UniProt P18846)
UniProt P18846, sequence (P18846 whole entry, looked up): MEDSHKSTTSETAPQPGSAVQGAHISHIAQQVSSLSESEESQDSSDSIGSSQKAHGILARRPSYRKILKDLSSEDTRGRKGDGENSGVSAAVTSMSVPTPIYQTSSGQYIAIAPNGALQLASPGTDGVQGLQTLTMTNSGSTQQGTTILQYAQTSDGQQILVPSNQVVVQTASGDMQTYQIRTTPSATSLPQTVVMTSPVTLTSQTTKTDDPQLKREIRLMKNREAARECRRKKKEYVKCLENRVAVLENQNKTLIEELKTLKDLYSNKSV
inactive: [1] -0.066 | [3] -0.113 | [5] -0.026 | [6] 0.035 | [7] -0.016 | [8] 0.002 | [9] 0.003 | [10] 0.079 | [11] 0 | [12] 0.109 | [13] -0.065 | [14] 0.17 | [15] 0.005 | [16] 0.035 | [17] 0.002 | [18] -0.104 | [20] -0.002

ATXN3 isoform 1 (UniProt P54252)
active: [12] -0.401
inactive: [2] -0.08 | [3] 0.012 | [4] -0.043 | [6] 0.005 | [7] 0.04 | [8] -0.016 | [9] 0.02 | [10] 0.179 | [11] -0.371 | [13] 0.099 | [15] 0.011 | [16] -0.016 | [17] -0.083 | [18] -0.039 | [20] -0.015

— the supplement of paper PMC10849652
